Compound activity from PubChem BioAssay.
Pf growth 48h: inhibits P. falciparum growth in the first generation, 48 h; 310,000 tested, 5.9% active; Potency, µM (titrated, usually from 28.7 µM), hits mostly inhibitors; AID 504832; P. falciparum luciferase growth in erythrocytes, 48 h
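Cell-based growth assay: transgenic P. falciparum expressing firefly luciferase, cultured in red cells within RPMI 1640 containing 0.5% w/v Albumax, 24 mM bicarbonate and gentamycin. A drop in luciferase activity indicates inhibition.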
Pf growth 96h: P. falciparum growth inhibition at 96 hour, primary screen for plastid delayed-death inhibitors; P. falciparum luciferase reporter growth, 96 h; Potency, µM (titrated, usually from 28.7 µM), usual class: inhibitors; 320,000 tested, 6.9% active; AID 504834
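Two-generation exposure (96 h) targets delayed-death phenotype. Reporter parasites carrying integrated firefly luciferase, in red cells at 2% hematocrit and 0.05% parasitemia final, kept at 37 C, 5% CO2; luminescence loss indicates inhibition.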
AMA1 RON2 block: AMA1-RON2 (P. falciparum) interaction inhibition; AlphaScreen AMA1-biotinylated RON2 peptide binding; Potency, µM (series often up to 58.2 µM), most hits filed as inhibitors; 360,000 tested, 0.2% active; AID 720542; also: nearly all actives have a fitted effect of over 45% in size
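AMA1 (3D7) with his tag at 25 nM final met compounds first, then biotinylated RON2 peptide at 25 nM; detection used donor plus acceptor beads, 10 µg/mL apiece, read by AlphaScreen after 30 min at room temperature.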
HCV inh: inhibitors of hepatitis C virus infection; AID 651820; Potency, µM (doses to about 41.8 µM), hits mostly inhibitors; 340,000 tested, 3.4% active; Huh7.5.1 HCVcc-Cre infection, luciferase reporter, 44 h
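Infectious HCV cell culture screen: compound-treated cells (1,000/well, pre-plated 4 h) are infected with HCVcc-Cre at roughly 0.5 moi and grown 44 h. Infection is quantified by luciferase signal after 15 min substrate incubation at room temperature.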
Each line names hits and unclear results; the compound was inactive in the other large screens; ! = not active in a repeat. This is a sample that favours compounds with a hit; in the whole collection about 11% have one here. Calls follow the shape of the dose curve; as a rule, active = well fitted curve in the direction sought with a large enough effect; inconclusive = small, poorly fitted or top-dose-only effect, or another doubt; inactive = no such curve, though single readings can be large; an effect the other way counts as inactive or inconclusive.

O=C1C=C(OCCF)CC(c2cccc([N+](=O)[O-])c2)O1 (stereo not given)	none (no result: Pf growth 48h, Pf growth 96h, HCV inh)
C#CCOCCOCCOCCNc1nc(N2CCN(C(=O)CCCCCCCCCCNC(=O)[C@H](CCCCN)n3cc(C)nn3)CC2)nc(N2CCN(C(=O)CCCCCCCCCCNC(=O)[C@@H]([C@H](C)CC)n3cc(CCCCCN)nn3)CC2)n1	Pf growth 48h 3.29µM, Pf growth 96h 4.15µM, HCV inh 22.4µM (no result: AMA1 RON2 block)
Cc1ccc(-c2nnc(N3CCN(C(=O)CN4CCOCC4)CC3)c3ccccc23)cc1	Pf growth 48h inconclusive, HCV inh 10µM!
Nc1nc(CN2CCN(c3ccccc3)CC2)nc(N2CCCc3ccccc32)n1	Pf growth 48h inconclusive, Pf growth 96h 9.28µM
N#Cc1ccc(C(=O)Nc2ccc([N+](=O)[O-])cc2)c(F)c1	none
O=C(CN1CCCc2ccccc21)NCCc1ccc(Cl)cc1	Pf growth 96h inconclusive, AMA1 RON2 block inconclusive
O=C(COc1ccc(Cl)cc1)N(c1ccc(Cl)cc1)C1CN2CCC1CC2 (stereo not given)	Pf growth 96h inconclusive, HCV inh 25µM
COc1ccc(C(=O)COC(=O)c2ccc3c(c2)OCO3)c(OC)c1	none
Cc1csc(NC(=O)CSc2ccc([N+](=O)[O-])cn2)n1	Pf growth 96h 12µM
CNc1ncnc2ccc(-c3c(C)noc3C)cc12	none (no result: AMA1 RON2 block, HCV inh)
O=C(Nc1ccccc1-c1nc2ccccc2[nH]1)c1ccc(S(=O)(=O)N2CCCCC2)cc1	Pf growth 48h inconclusive, Pf growth 96h 2.94µM
CCC(C)[C@H]1CN=C(N)N1CCc1cccc2ccccc12 (stereo not given in full)	none (no result: Pf growth 48h, Pf growth 96h)
C=CCn1c(=NC(=O)c2ccccc2[N+](=O)[O-])sc2cc(S(C)(=O)=O)ccc21	Pf growth 48h inconclusive, Pf growth 96h 9.3µM
Cc1cccc(Cn2nnc3c2C(=O)c2ccccc2C3=O)c1	Pf growth 48h inconclusive, Pf growth 96h 2.9µM, HCV inh inconclusive
CC(C)n1nnnc1C1c2ccccc2C(=O)N1C1CC1 (stereo not given)	none (no result: Pf growth 48h, Pf growth 96h, HCV inh)
COCCOC(=O)c1c(C)n(C)c2ccc(OC(=O)c3c(OC)cccc3OC)cc12	Pf growth 48h 1.9µM, Pf growth 96h inconclusive, HCV inh inconclusive
c1ccc(-c2cnnc(N3CCOCC3)n2)cc1	none
COc1cc(C(CCN2CCN(c3ccccc3)CC2)c2c(OC)cc(OC)c3c(C)cc(=O)oc23)cc(OC)c1OC (stereo not given)	Pf growth 48h 2.6µM, Pf growth 96h 3.7µM, AMA1 RON2 block inconclusive, HCV inh 4µM
CC(O)CN(C)CC/C=C1/c2ccccc2CSc2ccccc21 (stereo not given)	Pf growth 48h inconclusive, Pf growth 96h inconclusive, HCV inh inconclusive
O=C(CN1CCN(S(=O)(=O)c2ccc(F)c(Cl)c2)CC1)N1CCNC1=O	none
CC(=O)c1ccc(N2CCN(S(=O)(=O)c3cc4[nH]c(=O)c(=O)[nH]c4cc3C)CC2)cc1	Pf growth 48h 2.3µM
CC(=O)N1CCc2cc(S(=O)(=O)CCC(=O)Nc3ccc(Cl)cc3F)ccc21	Pf growth 96h inconclusive
CCc1ccccc1NC(=O)C1(S(=O)(=O)c2ccc(C)cc2)CC1	none
Cc1ccc(-c2cc(C(=O)NCCCn3ccnc3)c3cc(Br)ccc3n2)o1	Pf growth 48h 9.3µM, Pf growth 96h inconclusive
Cc1cc([N+](=O)[O-])nn1CC(=O)NCc1nc2ccccc2[nH]1	Pf growth 96h inconclusive
COc1ccccc1CN1CCN(C(=O)c2cccc3ccccc23)CC1	AMA1 RON2 block inconclusive (no result: Pf growth 48h, Pf growth 96h)
Cc1ccc(C)c(NC(=S)NC(NC(=O)Cc2ccccc2)C(Cl)(Cl)Cl)c1 (stereo not given)	Pf growth 48h inconclusive, HCV inh inconclusive (no result: Pf growth 96h)
C[C@@H]1CC=C[C@H]2[C@H]1C(=O)N(Cc1ccccc1)[C@H]2c1ccoc1	none
Cc1cc(F)ccc1N1CCC(N2CCN(C(C)C)C(CCO)C2)CC1 (stereo not given)	Pf growth 96h 10.4µM, HCV inh inconclusive
COc1ccc(OCC(=O)N/N=C(\C)CC(=O)Nc2cccc([N+](=O)[O-])c2)cc1	none
Cc1cc(-c2nc3ncccc3o2)ccc1NC(=O)CC(C)C	Pf growth 96h 4.15µM
CC1CCCCN1S(=O)(=O)c1ccc(C(=O)Nc2ccccc2-c2nc3ccccc3[nH]2)cc1 (stereo not given)	Pf growth 48h 1.85µM, Pf growth 96h inconclusive, HCV inh inconclusive
COCCN(C(=O)C1CC(=O)N(Cc2ccccc2)C1)c1nc(-c2ccc([N+](=O)[O-])cc2)cs1 (stereo not given)	Pf growth 48h 13µM, Pf growth 96h inconclusive, HCV inh inconclusive
Fc1cccc(Cl)c1CSc1ccc2nnc(-c3ccccn3)n2n1	none
COc1ccc(CNC(=O)c2ccc(-c3c(C)noc3C)c3ccoc23)cc1OC	none (no result: Pf growth 48h, Pf growth 96h, HCV inh)
COCC1CCN(C(=O)c2cc(COc3ccccc3SC)on2)C1 (stereo not given)	Pf growth 96h inconclusive
CCN(c1ccccc1)S(=O)(=O)c1ccc(Cl)c(NC(=O)COC(=O)c2cccc(OC)c2O)c1	none
Cn1cccc1C(=O)NC(=O)COC(=O)c1cc(S(=O)(=O)N2CCCCC2)ccc1Cl	none
CCOC(=O)C1(CC2CCCCO2)CCN(Cc2nccn2-c2ccc(OC)cc2)CC1 (stereo not given)	Pf growth 48h 10.4µM
Cn1cnnc1SCC(=O)Nc1ccc(OC(F)F)cc1	Pf growth 48h 13µM
COc1cccc2c1NC(C(=O)O)C1CC=CC21 (stereo not given)	AMA1 RON2 block inconclusive
Cc1cccc(OCCSc2cc(C)nc(N)n2)c1	Pf growth 96h inconclusive
CC(C)CCN1CCN(Cc2cccc(C(F)(F)F)c2)CC1CCO (stereo not given)	Pf growth 48h inconclusive
C[C@H](O)[C@@H]1C(=O)N2CCc3c([nH]c4ccccc34)[C@@H]2C[C@@H]1N(C)C(=O)c1cc(Cl)cc(Cl)c1	none (no result: Pf growth 48h, Pf growth 96h, HCV inh)
COc1ccc(C(=O)c2c3ccccc3[n+]([O-])n2Cc2ccc(C(N)=O)cc2)cc1	Pf growth 48h inconclusive, Pf growth 96h 6.57µM
CCN(CC)CCNc1nc2c(c(=O)[nH]c(=O)n2C)n1CC(O)COc1ccc(Cl)cc1Cl (stereo not given)	Pf growth 48h inconclusive, Pf growth 96h 11.7µM
COc1cc(C2Nc3c(F)cccc3C3C=CCC32)cc(Br)c1OC (stereo not given)	Pf growth 48h 9.3µM
CN(c1ccccc1)S(=O)(=O)c1nnc(NC(=O)c2ccco2)s1	Pf growth 96h 3.7µM
CC(=O)Nc1ccc(NC(=O)COC(=O)c2c3c(nc4ccccc24)CCN(Cc2ccccc2)C3)cc1	Pf growth 48h 10µM, Pf growth 96h 5.9µM, HCV inh 13µM
COc1ccc(C(C)=O)cc1COC(=O)CSCC(=O)Nc1ccc(C)cc1	Pf growth 48h inconclusive
CCOC(=O)c1c(C)n(C)c2cc(-c3ccc(F)cc3)c(O)cc12	Pf growth 48h 7.4µM
